This note sets out measurements from ChEMBL document CHEMBL3988442, “University of Dundee, Small-Polar-MMV Screening Library” (2021).

The target in this experiment is Chromo domain-containing protein 1 (Saccharomyces cerevisiae (strain ATCC 204508 / S288c) (Baker's yeast)) (UniProt P32657). Description: ScCHD-1 Enzyme Inhibition Assay. In kind it is functional. Also noted: scale not given: in the data most compounds retested in dose-response had high values. The note with it: 30 µM.
Chain of Chromo domain-containing protein 1 (Saccharomyces cerevisiae (strain ATCC 204508 / S288c) (Baker's yeast)) (P32657 whole entry, the tested form may be a part): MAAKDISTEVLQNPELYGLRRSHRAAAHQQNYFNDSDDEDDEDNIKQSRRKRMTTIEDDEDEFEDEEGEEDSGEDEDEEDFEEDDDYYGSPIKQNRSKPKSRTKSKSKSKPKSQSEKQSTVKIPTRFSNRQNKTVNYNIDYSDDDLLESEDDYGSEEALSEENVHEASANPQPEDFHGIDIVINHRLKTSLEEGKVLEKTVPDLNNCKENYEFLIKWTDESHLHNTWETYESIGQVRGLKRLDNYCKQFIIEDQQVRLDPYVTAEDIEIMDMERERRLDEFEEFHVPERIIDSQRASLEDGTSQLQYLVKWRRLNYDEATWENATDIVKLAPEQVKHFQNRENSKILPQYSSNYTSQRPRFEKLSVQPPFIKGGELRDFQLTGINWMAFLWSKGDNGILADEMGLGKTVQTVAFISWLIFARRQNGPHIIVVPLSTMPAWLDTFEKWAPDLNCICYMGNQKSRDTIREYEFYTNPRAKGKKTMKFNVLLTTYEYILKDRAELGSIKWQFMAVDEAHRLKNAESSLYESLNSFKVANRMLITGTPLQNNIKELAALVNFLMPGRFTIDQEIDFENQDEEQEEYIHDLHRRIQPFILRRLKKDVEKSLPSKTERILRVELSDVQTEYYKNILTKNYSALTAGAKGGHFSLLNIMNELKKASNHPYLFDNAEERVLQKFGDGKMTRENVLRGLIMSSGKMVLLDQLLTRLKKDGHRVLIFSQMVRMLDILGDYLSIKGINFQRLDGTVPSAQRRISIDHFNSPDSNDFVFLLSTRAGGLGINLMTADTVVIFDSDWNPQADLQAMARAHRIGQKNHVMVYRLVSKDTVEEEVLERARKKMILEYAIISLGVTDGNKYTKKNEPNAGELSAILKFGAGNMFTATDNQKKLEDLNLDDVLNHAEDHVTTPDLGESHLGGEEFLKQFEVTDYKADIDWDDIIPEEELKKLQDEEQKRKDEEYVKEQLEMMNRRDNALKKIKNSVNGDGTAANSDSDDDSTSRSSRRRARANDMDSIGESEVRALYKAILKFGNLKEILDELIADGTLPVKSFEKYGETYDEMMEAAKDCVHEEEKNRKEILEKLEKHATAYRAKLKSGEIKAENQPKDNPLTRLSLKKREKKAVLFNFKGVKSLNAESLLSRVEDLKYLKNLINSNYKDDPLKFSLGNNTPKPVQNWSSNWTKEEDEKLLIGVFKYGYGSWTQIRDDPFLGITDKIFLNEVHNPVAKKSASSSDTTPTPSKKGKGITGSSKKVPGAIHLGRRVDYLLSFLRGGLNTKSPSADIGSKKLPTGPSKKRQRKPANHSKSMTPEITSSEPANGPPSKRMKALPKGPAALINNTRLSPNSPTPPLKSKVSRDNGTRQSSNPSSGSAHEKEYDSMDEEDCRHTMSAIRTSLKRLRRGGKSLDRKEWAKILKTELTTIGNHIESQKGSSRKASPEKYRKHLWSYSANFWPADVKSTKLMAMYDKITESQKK
`O=C(NC1CCC1)[C@@H]1C[C@@H]2CCN(Cc3cccs3)C[C@@H]2O1`: the Percent Effect is -2.54%.
The value for `CN(C)CC1(O)CCN(S(=O)(=O)c2ccc(F)cc2)C1` (stereo not given) was 65.3%; that for `Cc1ncsc1-c1nnc(C2CCN(Cc3ccc(F)cc3)CC2)o1` was -19.5%.
Consider `Cc1ncc(CN(C)CC2CCCN2c2cccnn2)s1` (stereo not given), for which the Percent Effect is -37.9%.
The value for `CN(C)CCn1c(=O)oc2ccc(NC(=O)CC(C)(C)C)cc21` was 1.52%; that for `O=C(NCC(O)c1ccccc1Cl)c1cccc(-n2cnnn2)c1` (stereo not given) was 98.6%; that for `COCC(NC(=O)c1cnn(C)c1)c1cccc(C(F)(F)F)c1` (stereo not given) was 0.364%.
For the compound `CC(C)c1nc(C2CCCN2Cc2ccno2)no1` (stereo not given), the Percent Effect was 4.2%.
With `CN1CCN(Cc2cscn2)CC(C(=O)N(C)C)C1` (stereo not given), the Percent Effect was -4.45%.
For the compound `N#Cc1ccc(CN2CCN(C(=O)C3CCC3)[C@@H]3CS(=O)(=O)C[C@@H]32)cc1`, the Percent Effect was -1.71%.
In the case of `O=C(NC1CC1)[C@@H]1CCO[C@@H]2CCN(Cc3ccsc3)C[C@H]21`, the Percent Effect is 7.56%.
The value for `COC1CCN(C(=O)c2c(Cl)c3ccccc3n2C)CC1` was -5%; that for `OC(CN1CCOCC1)c1ccc(OC(F)(F)F)cc1` (stereo not given) was -7.59%.
`CCOCCN1CCN(Cc2nc(C3CC3)no2)CC1CC` (stereo not given): the Percent Effect is -5.89%.
`CCOC(CC)C(=O)NCCC(=O)N1CCN(c2ncccn2)CC1` (stereo not given): the Percent Effect was determined as 1.78%.
With `CN(Cc1ccsc1)C(=O)c1cc2c([nH]c1=O)CCCC2=O`, the Percent Effect was -6.06%.
The value for `CC(C)CCN1CN=C(NS(=O)(=O)c2ccc(F)cc2)NC1` was -8.81%; that for `COCCN1C[C@@H]2CCCO[C@@H]2[C@H](N(C)Cc2ccco2)C1` was -2.07%; that for `CN(Cc1cnn(C)c1)C(=O)NC1CCN(c2ncccn2)CC1` was -8.45%.
With `Cc1nc(C2CCCN2CC(=O)N2CCCc3ccccc32)no1` (stereo not given), the Percent Effect is -4.73%.
